In PubChem BioAssay AID372 (MTDP, 2006):
The whole screen tested about 100,000 compounds, of which about 770 (0.77%) were called active. Rule as the data show it: active = inhibition above about 50%; inactive = the rest. Only a selection was taken, and actives are over-represented in it overall.

Each compound was assayed against Gag-Pol polyprotein (Human immunodeficiency virus type 1 group M subtype B (isolate HXB2)) (UniProt P04585) (assay: RNase H inhibition, HIV 1 Gag Pol polyprotein, FRET biochemical assay, screening (AID 372)). Conditions: HIV-1 RT RNase H, FRET RNA/DNA substrate fluorescence; at 10 µM; stronger effect = higher value.
In the case of COc1ccc(-c2nc3ccc(Cc4ccc5nc(-c6ccc(OC)cc6)c(-c6ccc(OC)cc6)nc5c4)cc3nc2-c2ccc(OC)cc2)cc1, the inhibition is reported as 55% (active).
With O=C1NC(=Nc2ccc(F)cc2)S/C1=C/c1cccc(Br)c1 the inhibition was 40% (inactive).
In the case of Clc1ccc(CN2CCN(/N=C/c3ccc(-c4ccccc4)cc3)CC2)cc1, the inhibition is reported as 8% (inactive).
O=C1C=CC(=NS(=O)(=O)c2ccccc2)C=C1 was tested, and the inhibition was 56% (active).
For O=C(NCCCN1CCOCC1)/C(=C/c1ccc(-c2ccc(Cl)cc2)o1)NC(=O)c1ccccc1, the inhibition was 0% (inactive).
For COc1cc(/C=C2\SC(=O)N(c3ccccc3)C2=O)ccc1O, the inhibition was 27% (inactive).
For CC(=O)N(C1=C(Cl)C(=O)c2ccccc2C1=O)c1ccc(Cl)cc1, the inhibition was 32% (inactive).
CCN1C(=O)C(=Cc2ccc(O)cc2)C(=O)NC1=S was tested, and the inhibition was 4% (inactive).
COc1cccc(C(=O)Nc2ccc(-c3nc4cc(C)ccc4o3)c(O)c2)c1 was tested, and the inhibition was 36% (inactive).
In the case of Cc1nnc(Nc2ccc3c(c2)ncn3C)c2ccccc12, the inhibition is reported as 0% (inactive).
In the case of Cc1ccc(OCC(=O)Nc2cc(C(F)(F)F)cc(C(F)(F)F)c2)cc1C, the inhibition is reported as 0% (inactive).
CC(=O)c1ccc(NC(=S)Nc2ccc3nccnc3c2)cc1 was tested, and the inhibition was 10% (inactive).
For Cc1ccc(NC(=O)C(C)SCc2ccccc2)c(C)c1 (centres undefined), the inhibition was 13% (inactive).
For N#CC(C#N)=Cc1cn(-c2ccccc2)nc1-c1cc2ccccc2oc1=O, the inhibition was 56% (active).
With COc1ccc(Br)cc1C(=O)NC(=S)Nc1ccc(Cl)cn1 the inhibition was 53% (active).
In the case of CC(=O)OCCNc1ccc2noc3c2c1C(=O)c1ccccc1-3, the inhibition is reported as 0% (inactive).
With COc1ccc(-n2nc3ccc(NC(=O)COc4ccccc4Cl)cc3n2)cc1 the inhibition was 32% (inactive).
O=C1NC(=S)S/C1=C\c1ccc(O)c(O)c1 was tested, and the inhibition was 78% (active).
For C(=NN1CCN(c2ccccn2)CC1)c1cccc(OCc2ccccc2)c1, the inhibition was 0% (inactive).
COc1ccc(C(=O)NC(=S)Nc2nc(-c3cccc([N+](=O)[O-])c3)cs2)cc1Cl was tested, and the inhibition was 54% (active).
With COc1ccc2ccccc2c1/C=N/NC(=O)c1ccc(-c2ccccc2)cc1 the inhibition was 13% (inactive).
With Oc1ccccc1N=Cc1c(O)c(I)cc2oc3c(c12)CCCC3 the inhibition was 14% (inactive).
With Cc1cc(C)cc(OC(=O)Cn2c(=O)sc3cccc(Cl)c32)c1 the inhibition was 11% (inactive).
In the case of O=C1NC(=O)N(Cc2ccco2)C(=O)/C1=C\c1ccc(-c2cccc(Cl)c2Cl)o1, the inhibition is reported as 46% (inactive).
In the case of COc1ccc(C2(CNS(=O)(=O)c3ccccc3)CCCC2)cc1OC, the inhibition is reported as 0% (inactive).
In the case of CCC1CCCCN1S(=O)(=O)c1ccc(Cl)c([N+](=O)[O-])c1 (centres undefined), the inhibition is reported as 12% (inactive).
For CCOc1ccccc1NC(=O)c1c(NC(=O)c2ccco2)sc2c1CCC(C)C2 (centres undefined), the inhibition was 7% (inactive).
For CCOC(=O)COc1ccc(/C=C2\C(=O)NC(=S)N(c3ccc(OCC)cc3)C2=O)cc1OC, the inhibition was 9% (inactive).
COc1ccc2oc(=O)c(-c3csc(Nc4ccc(Cl)cc4)n3)cc2c1 was tested, and the inhibition was 57% (active).
O=C(Nc1ccc(F)c(Cl)c1)c1ccncc1 was tested, and the inhibition was 7% (inactive).
In the case of Cc1ccc2nc(-c3cc(NC(=S)NC(=O)c4cccc(F)c4)ccc3Cl)oc2c1, the inhibition is reported as 51% (active).
For Cc1ccc(OCCOc2ccc(Cl)cc2/C=C2\SC(=S)NC2=O)c(C)c1, the inhibition was 43% (inactive).
With Cc1ccc(N2C(=O)c3ccc(-c4nc5ccccc5c(=O)o4)cc3C2=O)c(C)c1 the inhibition was 5% (inactive).
For Cc1ccc(-n2c(/C=C/c3c(C)n(C)c4ccccc34)nc3ccccc3c2=O)cc1, the inhibition was 0% (inactive).
In the case of Cc1ccc(C)n1-c1ccc(CC(=O)O)cc1, the inhibition is reported as 47% (inactive).
In the case of COc1ccc(-c2nc3cc(NC(=S)NC(=O)c4ccccc4C)ccc3o2)cc1, the inhibition is reported as 7% (inactive).
COc1ccccc1/C=C/C(=O)c1c(-c2ccccc2)c2cc(Cl)ccc2[nH]c1=O was tested, and the inhibition was 60% (active).
COc1cc(Cc2ccc(N/C=C/C(=O)c3ccc(Br)cc3)c(OC)c2)ccc1N/C=C/C(=O)c1ccc(Br)cc1 was tested, and the inhibition was 25% (inactive).
In the case of CCc1ccc2oc(-c3ccc(C)c(NC(=O)COc4ccccc4)c3)nc2c1, the inhibition is reported as 44% (inactive).
With O=C(N/N=C/c1ccc(Cl)c([N+](=O)[O-])c1)c1ccc(O)cc1 the inhibition was 22% (inactive).
In the case of O=C(Nc1ccc(Cl)c([N+](=O)[O-])c1)c1ccc(-c2ccc(Cl)c(Cl)c2)o1, the inhibition is reported as 7% (inactive).
CCOc1cc(C(=O)Nc2ccc3c(c2)C(=O)c2ccccc2C3=O)cc(OCC)c1OCC was tested, and the inhibition was 0% (inactive).
For Cc1ccc(-n2c(C)cc(C=C3C(=O)NC(=S)NC3=O)c2C)cc1C, the inhibition was 19% (inactive).
With Cc1ccc(S(=O)(=O)Oc2cccc(/C=C3\SC(N)=NC3=O)c2)cc1 the inhibition was 15% (inactive).
For O=C(Nc1ccc(-c2nc3ccc(NC(=O)c4ccccc4)cc3[nH]2)cc1)c1ccccc1, the inhibition was 4% (inactive).
In the case of NC(=O)N/N=C/c1ccccc1OS(=O)(=O)c1ccc([N+](=O)[O-])cc1, the inhibition is reported as 11% (inactive).
For CC1CCN(C(=O)CCCN2C(=O)c3cccc4cccc(c34)C2=O)CC1, the inhibition was 56% (active).
With Cc1cc(C)c2oc(-c3ccc(C)c(NC(=O)c4cccs4)c3)nc2c1 the inhibition was 15% (inactive).
For O=C(NC(=S)Nc1ccc2oc(-c3ccccc3)nc2c1)c1ccccc1Cl, the inhibition was 7% (inactive).
For C=CCn1c(CSc2nc3ccccc3s2)nnc1SC/C=C/c1ccccc1, the inhibition was 59% (active).
With COc1cc(/C=C2\SC(=S)NC2=O)cc(Cl)c1OCCOc1ccccc1Cl the inhibition was 26% (inactive).
In the case of NS(=O)(=O)c1ccc2c(c1)C1C=CCC1C(c1ccc([N+](=O)[O-])cc1)N2 (centres undefined), the inhibition is reported as 19% (inactive).
In the case of N=C1S/C(=C\c2ccc(-c3ccc([N+](=O)[O-])cc3)o2)C(=O)N1c1ccc2c(c1)OCO2, the inhibition is reported as 12% (inactive).
In the case of CCOc1cc(C(=O)NCc2ccccc2OC)cc(OCC)c1OCC, the inhibition is reported as 2% (inactive).
With CCc1ccc(OCCCN2CCOCC2)cc1 the inhibition was 3% (inactive).
In the case of Cc1ccc(C(=O)NC(=S)Nc2ccc(Cl)cc2)cc1C, the inhibition is reported as 3% (inactive).
CCOC(=O)C1=C(C)N(c2ccccc2)C(=O)C1 was tested, and the inhibition was 10% (inactive).
In the case of CCOC(=O)C1=C(c2ccccc2)S/C(=C2/C(=S)C(C)(C)N(C(C)=O)c3ccc(OC)cc32)S1, the inhibition is reported as 22% (inactive).
In the case of CCCCCCCC(=O)NNC(=O)c1cccs1, the inhibition is reported as 0% (inactive).
CCCOc1cccc(/C=C2\N=C(c3ccc(F)cc3)OC2=O)c1 was tested, and the inhibition was 11% (inactive).
With O=C1C(Cl)=C(Cl)C(=O)N1c1cccc(C(F)(F)F)c1 the inhibition was 6% (inactive).
In the case of O=C(Nc1ccccc1Cl)ON=C1c2ccccc2-c2ccccc21, the inhibition is reported as 43% (inactive).
In the case of COc1cccc(OC)c1C(=O)Nc1cc(C)ccn1, the inhibition is reported as 0% (inactive).
For COc1cccc(C(=O)NC(=S)Nc2ccc(-c3nc4cc(C)ccc4o3)c(O)c2)c1, the inhibition was 53% (active).
In the case of Cc1cc(C=O)c(C)n1-c1ccc(Cl)cc1, the inhibition is reported as 10% (inactive).
In the case of Cc1ccc(N=Cc2ccc(OC3CSC3)cc2)cc1C, the inhibition is reported as 8% (inactive).
With CCOc1ccccc1N=CC1=C(O)CC(c2ccccc2)CC1=O (centres undefined) the inhibition was 6% (inactive).
With COc1ccc(OC)c(N(CC(=O)N/N=C/c2cc(Br)ccc2OC)S(=O)(=O)c2ccccc2)c1 the inhibition was 2% (inactive).
For COc1ccc(-n2nc3cc(C)c(NC(=O)COc4ccc([N+](=O)[O-])cc4)cc3n2)cc1, the inhibition was 6% (inactive).
With CCOC(=O)c1c(NC(=O)CN2C(=O)S/C(=C\c3ccccc3)C2=O)sc2c1CCCC2 the inhibition was 10% (inactive).
For Cc1ccc2nc(-c3cccc(NC(=O)c4ccc(C)c([N+](=O)[O-])c4)c3)oc2c1, the inhibition was 6% (inactive).
In the case of Cc1ccc2oc(-c3ccc(NC(=O)c4ccc(C)c(C)c4)cc3)nc2c1, the inhibition is reported as 20% (inactive).
In the case of Cc1ccc(/C=C2\SC(=S)N(CCC(=O)Nc3ccc(Cl)cc3)C2=O)cc1, the inhibition is reported as 18% (inactive).
With Cc1cccc(OCC(=O)Nc2cccc(-c3nc4ccccc4s3)c2)c1 the inhibition was 9% (inactive).
In the case of COc1ccc(C(=O)NNC(N)=S)cc1, the inhibition is reported as 0% (inactive).
With Cc1cc2c(cc1Br)NC(=O)C2=O the inhibition was 27% (inactive).
For COc1ccccc1NC(=O)c1c(NC(=O)c2cc([N+](=O)[O-])ccc2Cl)sc2c1CCCC2, the inhibition was 3% (inactive).
For CCOC(=O)c1c(NC(=O)Cc2ccccc2)sc(C)c1C, the inhibition was 0% (inactive).
In the case of CCOc1ccccc1NC(=O)CSCc1ccc(Cl)cc1Cl, the inhibition is reported as 48% (inactive).
C/C(=N/Nc1cc(-c2ccccc2)nc(-c2ccccc2)n1)c1ccc(O)cc1 was tested, and the inhibition was 4% (inactive).
For Cc1ccccc1OCCOC(=O)Nc1ccc(Cl)c(Cl)c1, the inhibition was 51% (active).
With Cc1ccc(NC(=O)CN(c2ccc(Br)cc2)S(=O)(=O)c2ccccc2)cc1Cl the inhibition was 7% (inactive).
For Cc1cccc(-n2c(C)cc(/C=C3/SC(=S)NC3=O)c2C)c1, the inhibition was 56% (active).
O=C1NC(=S)N/C1=C/c1ccc(-c2cc([N+](=O)[O-])ccc2Cl)o1 was tested, and the inhibition was 50% (active).
COc1cc2ccccc2cc1C(=O)Nc1sc2c(c1C(N)=O)CCCC2 was tested, and the inhibition was 59% (active).
O=C(NC(=S)Nc1ccc2oc(-c3cc(Cl)ccc3Cl)nc2c1)c1cccc(F)c1 was tested, and the inhibition was 18% (inactive).
For O=C(c1cccc(F)c1)N1CCN(C(=O)c2cccs2)CC1, the inhibition was 7% (inactive).
With CCc1ccccc1NC(=O)c1nn2c(c1Cl)NC(c1ccc(C)cc1)CC2C(F)(F)F (centres undefined) the inhibition was 9% (inactive).
For CC1=NN(c2nc(-c3ccc(F)cc3)cs2)C(=O)/C1=C\c1ccc(O)cc1, the inhibition was 45% (inactive).
